Assay outcomes deposited in PubChem BioAssay by NMMLSC.
ABCB6 inh 2: inhibitors of human ABC transporter ABCB6; Q9NP58; K562-ABCB6 porphyrin accumulation, flow cytometry, 1 h; stronger effect = lower value; fluorescence ratio to DMSO, % at 10 µM; actives 0.19% (n = 360,000); AID 602162;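 active means fluorescence ratio to DMSO below 75%, the collection mean minus 3 SD; inconclusive means too few cells collected in the well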;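 further: signal is porphyrin accumulated inside mitochondria; lower ratio means ABCB6 inhibition with less porphyrin fluorescence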
Target sequence (Q9NP58 whole entry, looked up): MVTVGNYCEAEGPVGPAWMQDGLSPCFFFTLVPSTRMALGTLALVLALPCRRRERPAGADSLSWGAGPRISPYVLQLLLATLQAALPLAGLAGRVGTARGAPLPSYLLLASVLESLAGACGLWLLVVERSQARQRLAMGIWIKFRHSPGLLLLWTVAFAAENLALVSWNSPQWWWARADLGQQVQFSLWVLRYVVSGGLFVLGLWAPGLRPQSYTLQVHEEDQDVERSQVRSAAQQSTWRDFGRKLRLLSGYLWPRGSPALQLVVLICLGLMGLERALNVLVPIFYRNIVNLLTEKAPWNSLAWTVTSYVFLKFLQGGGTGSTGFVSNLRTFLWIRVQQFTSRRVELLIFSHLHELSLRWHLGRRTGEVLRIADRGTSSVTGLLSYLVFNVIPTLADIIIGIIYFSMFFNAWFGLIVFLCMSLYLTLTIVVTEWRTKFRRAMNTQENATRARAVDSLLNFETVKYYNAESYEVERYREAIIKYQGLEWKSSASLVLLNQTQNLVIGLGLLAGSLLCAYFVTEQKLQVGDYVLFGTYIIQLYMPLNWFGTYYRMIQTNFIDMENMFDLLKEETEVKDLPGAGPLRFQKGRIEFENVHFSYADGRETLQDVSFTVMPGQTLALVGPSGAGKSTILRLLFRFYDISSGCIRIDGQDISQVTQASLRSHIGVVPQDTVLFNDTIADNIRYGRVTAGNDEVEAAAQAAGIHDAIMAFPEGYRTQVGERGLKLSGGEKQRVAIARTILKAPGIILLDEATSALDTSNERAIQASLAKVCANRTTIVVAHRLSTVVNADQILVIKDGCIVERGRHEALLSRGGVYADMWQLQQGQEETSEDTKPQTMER
Myeloid diff 2: myeloid differentiation induction; actives 1% (n = 360,000); ER-HoxA9 myeloid progenitors, lysozyme-GFP differentiation, flow cytometry; calls only at 10 µM;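 active means normalized GFP-positive differentiation at or above the plate's own cutoff, the solvent-only control mean plus 3 SD; inconclusive means no clear call, values can overlap the other calls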;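 further: cells exposed to compound for four days before flow analysis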
Granule exo inh: blocks lytic granule exocytosis. inhibition, % at 10 µM. AID 651702. actives 0.66% (n = 360,000). TALL-104 LAMP-1 surface exposure, flow cytometry; cells stimulated with thapsigargin and PMA;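 active means inhibition above about 55%, limit read from the data; inconclusive means no clear call, values can overlap the other calls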
Myeloid diff: promotes myeloid progenitor differentiation; shares compounds with Myeloid diff 2; ER-HoxA9 myeloid progenitors, GFP/Mac1 double-positive flow; calls only; actives 2% (n = 2,300); AID 651706;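 active means share of green or green-and-red cells above 9 and 9% in run 1 or 4 and 3% in run 2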
GFP autofluor: counter-screen for myeloid differentiation promoters: compound fluorescence | actives 7.4% (n = 2,300) | AID 651707 | ER-HoxA9 myeloid progenitors, no estrogen, GFP autofluorescence flow cytometry; vehicle wells 0%, positive control 100% | fluorescence response, % (no concentration beside the values) | shares compounds with Myeloid diff 2;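 active means over 5% cells positive for green fluorescent reporter, or over 2% positive for both it and APC stain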
Numbers stand for hits; - = inactive; ? = inconclusive; . = no result shown; + = active, no number. An excerpt weighted towards active compounds, which were near 1.8% of everything screened.

SMILES	ABCB6 inh 2	Myeloid diff 2	Granule exo inh	Myeloid diff	GFP autofluor
COc1ccc(CC(CC(=O)O)C(=O)NCc2ccccc2)cc1 (stereo unspecified)	-	-	-	.	.
CN(CC(=O)Nc1ccc(F)c(F)c1F)C(=O)CCCSc1nc2ccccc2[nH]1	-	-	-	.	.
O=C(O)c1cccc(S(=O)(=O)NCC2COc3ccccc3O2)c1 (stereo unspecified)	-	-	-	-	-
N#C/C(=C/c1ccc(-c2cccc([N+](=O)[O-])c2)o1)C(=O)Nc1nc(-c2cccs2)cs1	-	-	-	.	.
COc1ccc(C(=O)Nc2ccccc2NC(=O)c2ccc(OC)cc2)cc1	-	-	-	.	.
C#CCOCCOCCOCCNc1nc(N2CCN(C(=O)CCCCCCCCCCNC(=O)[C@H](CCCCN)n3cc(CCO)nn3)CC2)nc(N2CCN(C(=O)CCCCCCCCCCNC(=O)[C@H](CCCN=C(N)N)n3cc(C[C@@H](C)CC)nn3)CC2)n1	-	-	-	.	.
CC(=O)Nc1ccc(NC(=O)COC(=O)[C@@H]2CCCN2C(=O)c2cccs2)cc1	-	-	-	.	.
CCc1ccc(/C=C/c2c[nH]c3ccccc23)[n+](CC)c1	-	+	-	-	7.0
CC(C)(C)C(=O)Nc1c2c(nn1-c1ccccc1)CSC2	-	-	-	.	.
O=C(/C=C/c1cccs1)c1cc(Cl)ccc1O	-	-	-	.	.
CC(C)C(=O)Nc1cccc(NC(=O)CCN2C(=O)c3ccccc3S2(=O)=O)c1	-	-	-	-	-
CC(C)c1ccc(/C=C2\SC(=O)N(CC(=O)NC3C=CS(=O)(=O)C3)C2=O)cc1 (stereo unspecified)	-	?	-	.	.
Cc1ccc2c(c1)c1c3n2CCCNC3CCC1 (stereo unspecified)	-	-	-	.	.
CCCCCn1nc(-c2ccccc2)c2nc3ccccc3nc21	-	+	-	-	82
COc1ccc(-c2cnc3c(NC=O)cc(-c4cccc(NS(C)(=O)=O)c4)cn23)cc1OC	-	.	-	.	.
COc1cc(/C=C/C(=O)O)cc(S(=O)(=O)Nc2ccc(S(=O)(=O)N3CCCCC3)cc2)c1OC	-	-	-	.	.
Cc1cccc(-c2nnc(-c3cccc(NC(=O)Cc4cccs4)c3)o2)c1	-	-	-	-	-
O=C1NC2(CCCCC2)C(=O)N1/N=C/c1ccc(O)cc1O	-	+	-	-	-
COc1ccccc1CN1C(=O)C2CC=CCC2C1=O (stereo unspecified)	-	-	-	-	-
NC(=O)CC(NC(=O)Cc1ccc(Br)cc1)c1ccc(NCCc2ccccc2F)c([N+](=O)[O-])c1 (stereo unspecified)	-	-	-	.	.
CC(C)(C)OC(=O)N[C@H](C(=O)OC(C)(C)C)c1ccc2ccccc2c1	-	+	-	-	-
CC(C(=O)N1CCc2ccccc2C1)N1C(=O)c2ccccc2C1=O (stereo unspecified)	-	+	-	-	-
CC1=Nc2ccccc2/C1=C/c1sc(=N)n(-c2nccs2)c1O	-	-	-	-	47.1
CCC(=O)OCCn1c(Br)nc2c1c(=O)[nH]c(=O)n2C	-	-	-	.	.
COc1ccccc1NC(=O)CN1CCN(c2ccccc2F)CC1	-	-	-	.	.
SMILES	ABCB6 inh 2	Myeloid diff 2	Granule exo inh	Myeloid diff	GFP autofluor
CCC(CO)n1c(SCc2cc(=O)oc3cc(C)ccc23)nc2ccccc2c1=O (stereo unspecified)	-	-	-	+	-
Cc1ccc(C)c(N=Nc2nc3ccccc3n2C)c1	-	+	-	-	-
Cc1ccc2cc3c(N)c(C(=O)Nc4c(C)[nH]c(=O)[nH]c4=O)sc3nc2c1	-	-	-	.	.
CCOC(=O)Cn1c(=O)oc2cc(S(=O)(=O)NCCc3ccc(C)cc3)ccc21	-	-	-	.	.
O=C(CSc1ccc(-c2cccnc2)nn1)Nc1ccc(Br)cc1	-	-	-	-	-
O=C(NCc1cc(C(F)(F)F)cc(C(F)(F)F)c1)c1cc(-c2cc(F)ccc2OCC2CCCO2)n[nH]1 (stereo unspecified)	-	-	-	.	.
O=C(CSCCO)Nc1ccccc1	-	-	-	.	.
COc1ccc(N2C[C@H](CSC)[C@@H](CC(=O)Nc3ccc(Br)cc3)C2=O)cc1	-	-	-	.	.
O=C1c2cccc3cccc(c23)C(=O)N1CCN1CCN(CC(O)COCc2ccc(Cl)cc2)CC1 (stereo unspecified)	-	-	-	.	.
COc1ccc(NC(=O)CC(C)C)c([N+](=O)[O-])c1	-	-	-	.	.
Cc1cc(O)c(Sc2ncn[nH]2)cc1NS(=O)(=O)c1ccc(Cl)cc1	-	-	-	.	.
COc1cc(OC)c(NC(=O)[C@@H]2CCC(=O)N2C2OC(=O)c3c2ccc(OC)c3OC)cc1Cl (stereo partly specified)	-	-	-	.	.
O=C(O)c1ccccc1C(=O)N1CCN(c2cccc(Cl)c2)CC1	-	-	-	.	.
Cc1ccc(N(CC(=O)NCCc2ccccc2)S(=O)(=O)c2c(C)noc2C)cc1	-	-	-	.	.
Cc1[nH]c2ccccc2c1C(=O)/C=C\c1ccccc1Cl	-	+	-	-	-
N#C/C(=C\c1ccc(O)cc1)c1nc2ccccc2o1	-	-	-	.	.
C#CCOCCOCCOCCNc1nc(N2CCN(C(=O)[C@H]([C@@H](C)CC)n3cc([C@@H](N)CO)nn3)CC2)nc(N2CCN(C(=O)[C@H]([C@@H](C)CC)n3cc([C@@H](N)Cc4ccc(O)cc4)nn3)CC2)n1	-	-	-	.	.
O=C(NCC(=O)N1CCN(c2ccccc2)CC1)c1ccc(Br)o1	-	-	-	.	.
CC(Sc1n[nH]c(-c2cccs2)n1)C(=O)N1CCCC1 (stereo unspecified)	-	-	-	.	.
Cc1ccccc1OCC(=O)OCC(=O)NC1CC1	-	-	-	.	.
CCc1nc2c(OCC(=O)N3CCOCC3)cccn2c1N(C=O)Cc1ccccc1	-	-	-	.	.
CC#CCN1c2ccccc2[C@]23C[C@@H](C(=O)OC)N(C(=O)NC4CCCCC4)C2=NC(C(=O)OC)=C(C(=O)OC)[C@H]13	-	-	-	-	-
O=C(CCCCC(=O)OCC1CCCO1)OCC1CCCO1 (stereo unspecified)	-	-	-	.	.
COc1ccc(CNCc2cc(Cl)ccc2O)cc1	-	-	-	-	-
C/C(=N\NC(=O)C1CCCN(S(=O)(=O)c2ccccc2)C1)c1ccccn1 (stereo unspecified)	-	.	-	-	-
SMILES	ABCB6 inh 2	Myeloid diff 2	Granule exo inh	Myeloid diff	GFP autofluor
O=C1CCC/C=C/C[C@@H](CC(=O)N(CCO)Cc2ccccc2)C(=O)NC[C@@H](c2ccccc2)O1	-	-	-	-	-
CC(C)N1C(=O)S/C(=C/c2ccc(Sc3nc4ccccc4[nH]3)o2)C1=O	-	-	-	-	-
Cc1nc(SCC(=O)c2cc3ccccc3oc2=O)c(C#N)c(-c2ccccc2)c1C(=O)Nc1ccccc1	-	-	-	-	-
COc1ccc2cc(C(C)c3nc4ccccc4c(=O)n3N)ccc2c1 (stereo unspecified)	-	+	-	-	-
CC(=O)c1ccc(-c2cnc3c(NC=O)cc(-c4ccccc4Oc4ccccc4)cn23)cc1	-	-	-	-	-
Cc1ccc(S(=O)(=O)N2CCOC2CNC(=O)C(=O)NCc2ccccn2)cc1 (stereo unspecified)	-	-	-	.	.
COCC(C)OC(=O)C(C#N)c1nc2ccccc2nc1N1CCN(Cc2ccccc2)CC1 (stereo unspecified)	-	-	-	.	.
COc1cccc(Nc2nc(-c3sc(NC(=O)CC(C)C)nc3C)cs2)c1	-	-	-	.	.
CC[C@H](NC(=O)CC[C@H]1O[C@@H](n2cnc3c(NC(=O)c4ccccc4)ncnc32)[C@H](O)[C@@H]1O)c1ccccc1	-	-	-	.	.
COc1ccccc1Nc1nnc(Cc2ccccc2)c(=O)[nH]1	-	-	-	.	.
CCCCN(C(=O)CN1CCOCC1)c1c(N)n(CC(C)C)c(=O)[nH]c1=O	-	-	-	.	.
